This is an account of results in PubChem BioAssay AID1004 (SRMLSC, 2008).

As a reminder, the viability is a read-out of living cells in per cent, often relative to untreated cells.

Molecules are shown by their SMILES. Values without a mark were called inactive. Active and inactive are the calls of the source.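 The calls were made as follows: active = viability at 10 µM of 29.74% or lower, 3 SD below the compound median; inactive = the rest.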

A short description of this assay: viability of HCT116 lacking mutant beta-catenin – cell-based, DP diverse set, validation, pilot screen (AID 1004). To be noted: HCT116 (mutant beta-catenin deleted) viability, CellTiter-Glo, 60 h; at 10 µM; hits give low values. Background: In ATP-based viability assays light output follows the ATP content of the culture.
As for `COC1=C[C@@H]2[C@@H]3Cc4ccc(OC)c(O)c4[C@]2(CCN3C)CC1=O`, the viability was 96.9%.
For `O=C1C=CC(=O)C(Cl)=C1`, the viability is 101%.
Next, `N#CC(C#N)=Cc1cc(O)c(O)c([N+](=O)[O-])c1`: 101%; `CNc1ccc2oc(C[C@@H]3OC4(CC[C@@H]3C)O[C@H](C(C)C(=O)c3ccc[nH]3)[C@H](C)C[C@H]4C)nc2c1C(=O)O` (some centres undefined): 9.98% (active); `CC[C@@]1(O)C(=O)OCc2c1cc1n(c2=O)-c2cc3ccccc3nc2C1`: 24.3% (active).
The result for `CN(C)[C@@H]1C(=O)C(C(N)=O)=C(O)[C@@]2(O)C(=O)C3=C(O)c4c(O)cccc4[C@@](C)(O)C3CC12` (some centres undefined) reads 98.3%; that for `Nc1ccncc1`, 103%; that for `CC/C(=C(\c1ccccc1)c1ccc(OCCN(C)C)cc1)c1ccccc1`, 67.6%.
For the compound `C[C@]12CC[C@@H](O)C[C@@H]1CC[C@@H]1[C@@H]2CC[C@]2(C)C(=O)CC[C@@H]12`, the viability was 98.5%.
Next, `CCCN1CCC[C@@H]2Cc3cn[nH]c3C[C@H]21`: 103%.
Regarding `CC(C)(C)[C@]1(O)C[C@@H]2OC(=O)CC23C(=O)O[C@@H]2OC(=O)[C@H](O)C231` (some centres undefined), the viability was 93.5%.
In the case of `CC(=O)O[C@H]1[C@H]2[C@@H](OC(=O)Cc3ccccc3)[C@@H](C)C[C@]2(OC(C)=O)C(=O)/C(C)=C/[C@@H]2[C@H](CC[C@@]13CO3)C2(C)C`, the viability is 89.4%.
As for `NCC(CC(=O)O)c1ccc(Cl)cc1` (centres undefined), the viability is 103%.
In the case of `CCCC[C@H]1C(=O)O[C@H](C)[C@H](NC(=O)c2cccc(NC=O)c2OC)C(=O)O[C@@H](C)[C@@H]1OC(=O)CC(C)C`, the viability is 95.2%.
For the compound `C[C@@H]1CC[C@H]2[C@@H](C)C(=O)O[C@@H]3OC4(C)CC[C@@H]1[C@]32OO4`, the viability is 100%.
Turning to `COC[C@H]1OC(=O)c2coc3c2[C@@]1(C)C1=C(C3=O)C2CCC(=O)[C@@]2(C)C[C@H]1OC(C)=O` (some centres undefined), the viability is 78.1%.
For the compound `OCC1CCCN2CCCCC12` (centres undefined), the viability is 99.4%.
As for `C=CCN1CC[C@]23c4c5ccc(O)c4O[C@H]2C(=O)CC[C@@]3(O)[C@H]1C5`, the viability is 96.6%.
With `CSC(=S)NCc1c[nH]c2ccccc12`, the viability was 95%.
Next, `N#CC(C#N)=Cc1ccc([N+](=O)[O-])c(O)c1`: 97.9%; `O=C1CCC[C@H]2[C@@H]3CCCN4CCC[C@H](CN12)[C@H]34`: 104%.
Turning to `CC1=C2[C@H]3OC(=O)[C@@H](C)[C@@H]3CC[C@@]2(C)C=CC1=O`, the viability is 98%.
`O[C@H]1[C@H](O)[C@@H](O)CN2CC[C@H](O)[C@H]12`: the viability is 95.4%.
For the compound `N#Cc1nn(-c2c(Cl)cc(C(F)(F)F)cc2Cl)c(N)c1S(=O)C(F)(F)F` (centres undefined), the viability is 92.8%.
`C=C(C)[C@H]1CN[C@H](C(=O)O)[C@H]1CC(=O)O`: the viability is 94.1%.
The result for `CC(C)c1cc2c(c(O)c1O)[C@@]1(C(=O)O)CCCC(C)(C)[C@@H]1CC2` reads 103%; that for `O=C1C=C2C=C[C@@H]3C[C@@]2(O1)[C@H]1CCCCN31`, 86%; that for `COC(=O)C(O)C(O)(CCC(C)C)C(=O)OC1C(OC)=CC23CCCN2CCc2cc4c(cc2C13)OCO4` (centres undefined), 30%.
The result for `NCCc1c[nH]c2ccc(O)cc12` reads 100%.
Next, `CCCCCCCCCCCCCC(=O)O[C@@H]1[C@@H](C)[C@@]2(O)[C@@H](C=C(CO)C[C@]3(O)C(=O)C(C)=C[C@@H]23)[C@@H]2C(C)(C)[C@]12OC(C)=O`: 82.7%.
For `C[C@@H]1O[C@@H](OC2CC(O)C3(CO)C4C(CCC3(O)C2)C2(O)CCC(C3=CC(=O)OC3)C2(C)C[C@H]4O)[C@H](O)[C@H](O)[C@H]1O` (some centres undefined), the viability is 128%.
As for `CCN1C[C@@]2(COC)C3[C@@H](OC)[C@H]4C1[C@@]3(C1C[C@]3(O)C(OC)[C@H](O)[C@@]4(OC(C)=O)C1[C@H]3OC(=O)c1ccccc1)[C@H](OC)C[C@H]2O` (some centres undefined), the viability was 99.8%.
With `CN1C[C@H](CNC(=O)OCc2ccccc2)C[C@@H]2c3cccc4c3c(cn4C)C[C@H]21`, the viability was 80.4%.
For `C[C@H]1CCC/C=C/C2C[C@H](O)C[C@H]2[C@H](O)/C=C/C(=O)O1` (some centres undefined), the viability was 40.4%.
